Reference: PubChem BioAssay (NCATS)
Inconclusive results are not listed. A number with no mark means an inactive call. The source made the active and inactive calls. The call rests on the fitted dose curve; in most records, active means well fitted cell-killing curve with a large enough effect; inconclusive means small, poorly fitted or top-dose-only effect; inactive means no such curve, though single readings can be large or run the other way.

assay: qHTS of pediatric cancer cell lines to identify multiple opportunities for drug repurposing: Primary screen for SK-N-SH cells (AID 1347098); details: SK-N-SH viability, CellTiter-Glo luminescence, 48 h; series mostly up to 57 µM; activity change, negative = cytotoxic: at the top concentration; further: nearly all actives have a fitted effect of over 65% in size
From the text: Drug repurposing or repositioning has been offered as a strategy for drug development in oncology programs. This approach has special potential for childhood cancers and other rare or orphan diseases, where the expected return on new drug development has been a disincentive to pharmaceuticals.
In this project we exploit the poly-pharmacology of drugs to discover new indications via phenotypic screening of a panel of 19 well-characterized cell lines derived from solid tumors seen in children and adolescents. The goal is to identify approved drugs with previously unrecognized anticancer properties that has the potential to reveal new mechanisms and biological processes involved in carcinogenesis or drug resistance. We employed a titration-based paradigm (quantitative high-throughput screening or qHTS), where all compounds were tested at multiple concentrations for their effect on cell viability. Concentration-response curves (CRCs) were derived directly from the primary screen, and both potency and efficacy values were used to identify compounds with robust bioactivity profiles. We screened the NIH Chemical Genomics Center (NCGC) Pharmaceutical Collection (NPC) and Mechanism Interrogation Plate (MIPE) small molecule collections of approved and investigational compounds against these cell lines; and measured metabolically active cells after 48 hours of compound treatment as a proxy for cell viability.
Assay Submitter: Nathalia J. Martinez, National Center for Advancing Translational Sciences, National Institutes of Health, Rockville, MD, USA; email: natalia.martinez@nih.gov
[1] Shen, M et al. Quantitative high-throughput phenotypic screening of pediatric cancer cell lines identifies multiple opportunities for drug repurposing. Oncotarget 2017 Dec 19;9(4):4758-4772. PMID 29435139.
The cells were obtained from University of North Carolina (UNC), Pediatric Preclinical Testing Program (PPT), and Coriell Institute (CI).
qHTS cell viability assay:
Cells were assayed in growth media at a density of 500-1,000 cells/well. Five microliters of cells were dispensed into 1,536-well, white, solid-bottom, TC-treated plates (Greiner Bio One) using a multidrop dispenser and incubated at 37 degrees C, 5% CO2, under a humidified atmosphere for 5 hours. Twenty-three nanoliters of compounds and controls (neutral control DMSO or positive control bortezomib at final concentration of 2.3 µM) were subsequently transferred by Kalypsys pintool. For primary screens, the MIPE collection was tested at 11-point dilutions (final concentrations range from 0.78 nM to 46 µM) and the NPC collection at 8-point dilutions (final concentrations range from 0.59 nM to 46 µM). Compounds tested in follow-up screens were assayed at 11-point dilutions. Cells were incubated for 48 hours, followed by addition of 3 µL of CellTiter-Glo (Promega). After a 15 min incubation at room temperature, samples were analyzed for luminescence intensity using a ViewLux High-throughput CCD imager equipped with clear filters.
On the % scale 0 is the no-effect control and ±100 the full control effect; potency means the concentration at half of the fitted maximal effect.

SMILES	activity change, negative = cytotoxic	Potency
NC(=O)CC[C@@H]1NC(=O)[C@H](Cc2ccccc2)NC(=O)[C@H](Cc2ccc(O)cc2)NC(=O)CCSSC[C@@H](C(=O)N2CCC[C@H]2C(=O)N[C@@H](CCCN=C(N)N)C(=O)NCC(N)=O)NC(=O)[C@H](CC(N)=O)NC1=O	-6.83%	
COc1cccc(CCc2ccccc2OCC(CN(C)C)OC(=O)CCC(=O)O)c1 (stereo not given)		17.2 µM (active)
CC1(C)O[C@@H]2C[C@H]3[C@@H]4C[C@H](F)C5=CC(=O)C=C[C@]5(C)[C@H]4[C@@H](O)C[C@]3(C)[C@]2(C(=O)CO)O1	16.7%	
CCC(=O)c1c(O)cc(O)cc1O	2.03%	
Cc1nc2n(c(=O)c1CCN1CCC(c3noc4cc(F)ccc34)CC1)CCC[C@H]2O	-0.191% [at 20 µM]	
Cc1cc(=O)n(-c2ccccc2)n1C	-3.33%	
C[C@H]1C[C@H]2[C@@H]3CCC4=CC(=O)C=C[C@]4(C)[C@@]3(Cl)[C@@H](O)C[C@]2(C)[C@@]1(O)C(=O)CO	-16.9%	
CN(C)CCCOc1nn(Cc2ccccc2)c2ccccc12		15.4 µM (active)
COc1cc2c(cc1OC)C(C(C(=O)N(CCc1ccc(OC)c(OC)c1OC)CCc1ccc(OC)c(OC)c1OC)c1ccccc1)=NCC2 (stereo not given)	-10.4%	
Cc1ccc(O)c2ncccc12		7.7 µM (active)
CN(C)/N=N/c1nc[nH]c1C(N)=O	5.05%	
CCCC(=O)Nc1ccc(OCC(O)CNC(C)C)c(C(C)=O)c1 (stereo not given)	-19.8%	
NCCCC[C@H](N[C@@H](CCc1ccccc1)C(=O)O)C(=O)N1CCC[C@H]1C(=O)O	0.701%	
COc1ccc(CN2CCN(C(c3ccc(F)cc3)c3ccc(F)cc3)CC2)c(OC)c1OC		21.7 µM (active)
O=C(OCC(O)CO)c1ccccc1Nc1ccnc2cc(Cl)ccc12 (stereo not given)	-16.5%	
Cc1c(F)c(N2CCNC(C)C2)cc2c1c(=O)c(C(=O)O)cn2C1CC1 (stereo not given)	5.88%	
CCN(CC)C(=O)/C(C#N)=C/c1cc(O)c(O)c([N+](=O)[O-])c1	-11.2%	
OCc1ccccc1O	5.58%	
CCN1CCN(c2cc3c(cc2F)c(=O)c(C(=O)O)cn3C2CC2)CC1	-4.35%	
CC(Cc1cccc(C(F)(F)F)c1)NCCOC(=O)c1ccccc1 (stereo not given)	-24.1%	

SMILES	activity change, negative = cytotoxic	Potency
CC(=O)N(O)CCCCCNC(=O)CCC(=O)N(O)CCCCCNC(=O)CCC(=O)N(O)CCCCCN		5.45 µM (active)
Cc1cc2c(cc1CC(=O)c1sccc1S(=O)(=O)Nc1onc(C)c1Cl)OCO2	-5.09%	
CCOC(=O)OC(C)OC1=C(C(=O)Nc2ccccn2)N(C)S(=O)(=O)c2ccccc21 (stereo not given)	4.85%	
O=C1OC(c2ccc(O)cc2)(c2ccc(O)cc2)c2ccccc21	-10.9%	
O=c1[nH]c(=O)n([C@H]2C[C@H](O)[C@@H](CO)O2)cc1C(F)(F)F	-21.4%	
C[C@H]1[C@H](NC(=O)/C(=N/OC(C)(C)C(=O)O)c2csc(N)n2)C(=O)N1S(=O)(=O)O (stereo in doubt)	-5.58%	
O=C(O)CNC(=O)c1ccccc1	7.18%	
NC[C@H]1O[C@H](O[C@H]2[C@H](O)[C@@H](O[C@H]3O[C@H](CO)[C@@H](O)[C@H](N)[C@H]3O)[C@H](N)C[C@@H]2N)[C@H](N)[C@@H](O)[C@@H]1O	-4.61% [at 20 µM]	
CCOC(=O)COc1ccc2c(C)c(CCN(CC)CC)c(=O)oc2c1Cl	-11.6%	
CCOc1ccc(NC(=O)CC(C)O)cc1 (stereo not given)	-24.2%	
CC(O)C(=O)O (stereo not given)	4.05%	
NC(=O)c1cc[n+](CC2=C(C(=O)[O-])N3C(=O)[C@@H](NC(=O)Cc4cccs4)[C@H]3SC2)cc1	-17.4%	
O=C(Nc1ccc(Cl)c(Cl)c1)C1CC1	-44.9%	
C[C@H](O)C(=O)Nc1c(I)c(C(=O)NC(CO)CO)c(I)c(C(=O)NC(CO)CO)c1I	-8.74%	
NC(=NCCCCCCN=C(N)/N=C(\N)Nc1ccc(Cl)cc1)/N=C(\N)Nc1ccc(Cl)cc1		7.7 µM (active)
CC(=O)Nc1c(I)cc(I)c(C(=O)O)c1I	-11.6%	
Cc1c(N(C)CS(=O)(=O)O)c(=O)n(-c2ccccc2)n1C	-0.773%	
Nc1ccc(C(=O)O)cc1	16.9%	
CCOC(=O)/C=C(C)/C=C/C=C(C)/C=C/c1c(C)cc(OC)c(C)c1C	-16.4%	
C#C[C@]1(OC(C)=O)CC[C@H]2[C@@H]3CCC4=C[C@@H](OC(C)=O)CC[C@@H]4[C@H]3CC[C@@]21C	-23.2%	
